Measurements from ChEMBL document CHEMBL4513216, “Probing the Open Global Health Chemical Diversity Library for Multistage-Active Starting Points for Next-Generation Antimalarials” (ACS Infect Dis, 2020).
Screen size: about 68,000 compounds; about 2,700 (4%) showed an effect of 50% or more. This excerpt belongs to a sample that is enriched for strong results.

test system: Plasmodium berghei; assay: Screen against P. berghei liver stage (PbLuc), transformed with Luciferase, at 2uM; type: functional, HepG2; conditions: tested at 2 uM

Structure (SMILES)	INHIBITION [%]
CC(c1cccc(F)c1)N1CCN(Cc2nccn2C)CC1 (configuration not stated)	0.46
c1coc(CN2C[C@@H]3OCCN(CC4CCCO4)[C@@H]3C2)c1 (some centres not stated)	-44.46
CCN1CC(COc2ccccc2)Oc2ncccc2S1(=O)=O (configuration not stated)	55.73
CC(C)(C)NC(=O)CNc1ncc(Br)cn1	-20.72
O=C(C1CCCCC1)N1C[C@@H]2CCN(c3cnccn3)C[C@@H]2C1	50.17
COc1c(C(=O)NCc2cccnc2)nnn1Cc1ccc(C)cc1	-19.47
CNC(=O)c1cccc(NC(=O)NC(C)c2cc(C)oc2C)c1C (configuration not stated)	57.75
Cc1cn(Cc2ccccc2)nc1N	43.77
Cc1cccc(CN2CC[C@@H]3[C@@H]2CCN3C(=O)c2ccno2)n1	51.94
CN(C)C(=O)N1CC[C@@H](O)[C@@H]1Cc1cnn(C)c1	12.88
CSc1nccc(N2CCC(NCc3ccc4c(c3)OCO4)CC2)n1	46.95
CN1CCC(c2cccc(-c3ccc(C(=O)O)cc3)n2)CC1	-39.93
C[S+]([O-])CCNC(=O)N1CCSC2(CCCCC2)C1 (configuration not stated)	-66.38
CCOC(=O)CN1C(=O)CN(S(C)(=O)=O)CCC(OC)c2ccccc21 (configuration not stated)	12.44
Clc1ccc(-c2ccc(C3CNCCO3)nc2)cc1 (configuration not stated)	39.65
CCNc1ncc(C(=O)NCc2ccc3nsnc3c2)cn1	86.69
Cc1ccc(NC(C)(C)c2nnnn2-c2ccc(Cl)cc2)c(C)c1	-0.62
Cn1cnc(-c2ccc(F)cc2)c1NC(=O)CCNC(=O)C(C)(C)C	37.66
O=C(Nc1nnn[nH]1)c1ccc(I)c(F)c1	15.2
CCCC(N)CNS(=O)(=O)Cc1cccc(C#N)c1 (configuration not stated)	22.07
CC(NC(=O)c1cc(-c2cccc(Cl)c2)no1)C(=O)N(C)C (configuration not stated)	50.59
CCOc1ccc2ccccc2c1CNCC1CCNCC1	-14.75
COc1c(CNCc2ccc(C(=O)N(C)C)cc2)c(C)nn1C	-11.71

Structure (SMILES)	INHIBITION [%]
c1ccc(Cn2cccn2)c(CN2CCC3(CCCNC3)C2)c1 (configuration not stated)	31.9
Cc1cc(=O)[nH]c(NCCNC(=O)CN2CCCCCC2)n1	56.93
CN(C)C(=O)C1CCC2(CCNCC2)C1 (configuration not stated)	26.55
Cc1ccc2nc(C3CCCN3Cc3scnc3C)[nH]c2c1 (configuration not stated)	47.23
O=C(NCCCO)Nc1cnc2cc(Cl)ccc2c1O	47.4
COCC(=O)N1CCC2(CCN(Cc3cccnc3)C2)CC1	51.81
CCc1ccc(CN2CCC3(CC2)C(=O)N(C)CCN3CC)cc1	47.42
CN(C)C(=O)c1ccc2ccc(N3CCN(CC4CC4)CC3)n2c1	19.96
Cc1nc(C(=O)N2CC[C@@]3(C[C@@H](NS(C)(=O)=O)CCO3)C2)cs1	68.95
CCCn1ncc(C2CC(=O)NCc3nc4sc(C)cn4c32)c1C (configuration not stated)	55.36
CC1COCCN1C(=O)COc1ccc(Oc2ccccn2)cc1 (configuration not stated)	41.88
CCn1cc(CNc2ccc(F)c(N3CCCS3(=O)=O)c2)cn1	67.51
Cc1cc(C)cc(CNCCS(=O)(=O)N2CCOCC2)c1	-6.33
CC(=O)N1N=C(c2ccco2)OC1C(=O)NCC(C)C (configuration not stated)	5.77
CN(C)Cc1cnc2n1CCN(C(=O)Cc1ccsc1)CC2	37.51
CC1CCN(CCNCc2cc(-c3ccccc3)cn3nnnc23)CC1	26.56
CN(C)c1nccc(N(C)C2CCOCC2)n1	19.59
COc1ccnc(N2CCC(OCCN3CCCCC3)C2)n1 (configuration not stated)	-53.64
Cc1ccnc(C2(C)CCCN2S(=O)(=O)c2c(C)noc2C)n1 (configuration not stated)	15.61
OC(CN1CCOCC1)c1ccc(Br)cc1 (configuration not stated)	36.23
Cc1nn(C)c(N2CCOCC2)c1CNC(C)c1ccco1 (configuration not stated)	-39.37
Cc1cc(C(=O)NCCCn2nccc2C2CC2)c(=O)[nH]c1C	49.45
Cc1ccsc1-c1nccn1CCS(C)(=O)=O	38.1

Structure (SMILES)	INHIBITION [%]
COCC(=O)N1CC[C@]2(O)CCN(Cc3ccsc3)C[C@@H]2C1	19.49
CCc1nc(CNCC2(C(N)=O)CCOCC2)cs1	33.9
CSc1nc(C)cc(N2CCC(c3ncc[nH]3)CC2)n1	-69.92
CC1=N[C@@]2(CC[C@@H]3CN(CC4CC4)C[C@@H]32)C(=O)N1CC(C)C	28.85
NC(=O)C1CCCN1Cc1cccc(NC(=O)c2cc(Cl)cc(Cl)c2)c1 (configuration not stated)	3.14
CCc1n[nH]c(C2CN(C(=O)c3ccc4c(c3)COC4)CCO2)n1 (configuration not stated)	-0.99
C/C(NC(=O)c1ccccn1)=C1\C(=O)C[C@@H]2[C@H]1C2(C)C	52.74
CN(C)C(=O)[C@@H]1CC[C@@H]2[C@@H](CCN2Cc2nccs2)O1	6.66
COc1ccc(-c2csc3c2c(N)nc(=O)n3CC(N)=O)cc1	23.16
CSCc1cccc(S(=O)(=O)NCCCn2ccnc2)c1	16.48
Cc1cc(C)n(C2CN(CC(O)c3cc(F)ccc3F)C2)n1 (configuration not stated)	53.98
CC(C)N1CCOC(CC(=O)N2CCCN(Cc3ccncc3)CC2)C1 (configuration not stated)	18.22
Cc1ccc(CN2C[C@H](OCCN(C)C)[C@H]3COC[C@H]32)o1	15.36
Cc1noc(C)c1CNc1cccc(C(=O)N2CCCC(O)C2)c1 (configuration not stated)	-82.3
N#Cc1cccc(S(=O)(=O)N2CCCCC2CCN2CCCC2)c1 (configuration not stated)	-8.84
COc1ccc(CNC(=O)N(Cc2ccc(F)cc2F)C2CC2)cn1	-67.07
Cc1cccc(-n2ncc3c(=O)n(CCN4CCCCC4)cnc32)c1C	-34.12
CC(=O)N1CCCC2(CCN(c3nncs3)C2)C1 (configuration not stated)	19.58
CC(=O)N1CCN(C(C)c2nnc(CC(C)C)o2)CC1 (configuration not stated)	2.02
CN1CCCC2(CC1)CCN(C(=O)CCc1ccccc1O)CC2	48.21
Cn1cc(C2CCCN2Cc2csc(C(C)(C)C)n2)cn1 (configuration not stated)	-10.66
